The source made the active and inactive calls. Unless noted, how the calls were made is not given here.
Legend:
[1] = HepG2 liver cancer cell viability effects, profiling panel, resazurin fluorescence, 24 h, PK04 Diversity Set (AID 1172); conditions: higher = more signal
[2] = basal S. cerevisiae growth modulation, no modifier, primary screen, OD600, strain BY4716, 24 h, basal condition (AID 1173); conditions: OD600, 24 h, higher = more signal, called active from +8 up or from −8 down
[3] = MM1S myeloma cell viability, profiling panel, resazurin fluorescence, basal, 24 h, PK04 Diversity Set (AID 1174); conditions: higher = more signal, called active from +8 up or from −8 down;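 further: MM1S multiple myeloma cell line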
[4] = target: Dihydroorotate dehydrogenase (quinone), mitochondrial (Plasmodium falciparum (isolate 3D7)) (UniProt Q08210); assay: PfDHODH enzyme inhibitors, primary screen, biochemical, C-terminal His tag, absorbance 600 nm (AID 1175); conditions: DCIP absorbance 600 nm, higher = more signal, called active from +8 up or from −8 down;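 further: recombinant parasite enzyme with a five histidine tag at its C terminus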
[5] = P. aeruginosa biofilm formation inhibitors, primary screen, strain PAO1, LB-PBS medium, absorbance 600 nm (AID 1176); conditions: P. aeruginosa PAO1 growth/biofilm, A600, 12 h; higher = more signal
[6] = S. cerevisiae RM11-1a growth modifiers, primary screen, strain RM11-1a, OD600, basal, 24 h (AID 1177); conditions: OD600, 24 h, higher = more signal, called active from +8 up or from −8 down;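 further: cultures grown under basal conditions with no added stressor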
[7] = E. coli acrAB mutant growth effects, primary screen, E. coli filamentation inducers, strain DRC39, OD650, 24 h (AID 1178); conditions: higher = more signal, called active from +8 up or from −8 down;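 further: growth measured as culture turbidity by optical density at 650 nm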
[8] = E. coli acrAB mutant growth effects, primary screen, E. coli filamentation inducers, strain DRC39, OD650, 48 h (AID 1179);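 further: screen aims at cell division blockers that make cells filament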; conditions: E. coli DRC39 delta-acrAB growth, higher = more signal, called active from +8 up or from −8 down
[9] = RPMI8226 myeloma cell viability, profiling panel, resazurin fluorescence, basal, 24 h, PK04 Diversity Set (AID 1180); conditions: higher = more signal;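 further: RPMI8826 multiple myeloma cell line at 5000 cells per well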
[10] = target: E3 ubiquitin-protein ligase XIAP (Homo sapiens) (UniProt P98170); assay: XIAP binders, primary screen, biophysical, small-molecule microarray, fluorescence 635 nm (AID 1181); conditions: small-molecule microarray binding, higher = more signal;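 further: score merges 667 nm emission and signal to noise over triplicate slides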
[11] = tested on: XIP peptide (Xip251-270) binding; assay: small-molecule binders of XIP peptide, primary screen, biochemical, small-molecule microarray, fluorescence 635/667 nm, 0.1 µg/mL protein (AID 1182); conditions: fluorescent protein binding, 635 nm, higher = more signal, called active from +8 up or from −8 down
XIP peptide (Xip251-270) = assay: small-molecule binders of XIP peptide, primary screen, biochemical, small-molecule microarray, fluorescence 635/667 nm, 0.5 µg/mL protein (AID 1183); conditions: small-molecule microarray binding, fluorescence 635 nm; higher = more signal
[12] = Plasmodium falciparum growth inhibition, primary screen, strain 3D7, DAPI fluorescence, 100 nL (AID 1184);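 further: parasites grown inside human red blood cells in medium with human serum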; conditions: P. falciparum 3D7 growth, 3 d, higher = more signal
[13] = target: Homeobox protein Hox-A13 (Mus musculus) (UniProt Q62424); assay: inhibitors of HoxA13-DNA binding, primary screen, biochemical, fluorescence polarization, labeled oligonucleotide (AID 1185); conditions: 15 min, higher = more signal, called active from +8 up or from −8 down
Sequence of Homeobox protein Hox-A13 (Mus musculus) (Q62424 whole entry, looked up): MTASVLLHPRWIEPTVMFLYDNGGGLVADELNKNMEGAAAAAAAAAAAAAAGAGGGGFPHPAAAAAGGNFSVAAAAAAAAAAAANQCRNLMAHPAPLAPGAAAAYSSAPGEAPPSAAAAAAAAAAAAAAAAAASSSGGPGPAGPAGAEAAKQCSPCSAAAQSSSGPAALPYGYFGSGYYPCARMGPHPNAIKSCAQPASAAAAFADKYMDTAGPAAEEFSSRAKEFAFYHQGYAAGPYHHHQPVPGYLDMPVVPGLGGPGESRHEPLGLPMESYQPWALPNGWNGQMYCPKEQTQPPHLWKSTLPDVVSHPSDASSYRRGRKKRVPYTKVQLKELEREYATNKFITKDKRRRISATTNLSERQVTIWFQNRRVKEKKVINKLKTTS

Sequence of E3 ubiquitin-protein ligase XIAP (Homo sapiens) (P98170 whole entry, looked up): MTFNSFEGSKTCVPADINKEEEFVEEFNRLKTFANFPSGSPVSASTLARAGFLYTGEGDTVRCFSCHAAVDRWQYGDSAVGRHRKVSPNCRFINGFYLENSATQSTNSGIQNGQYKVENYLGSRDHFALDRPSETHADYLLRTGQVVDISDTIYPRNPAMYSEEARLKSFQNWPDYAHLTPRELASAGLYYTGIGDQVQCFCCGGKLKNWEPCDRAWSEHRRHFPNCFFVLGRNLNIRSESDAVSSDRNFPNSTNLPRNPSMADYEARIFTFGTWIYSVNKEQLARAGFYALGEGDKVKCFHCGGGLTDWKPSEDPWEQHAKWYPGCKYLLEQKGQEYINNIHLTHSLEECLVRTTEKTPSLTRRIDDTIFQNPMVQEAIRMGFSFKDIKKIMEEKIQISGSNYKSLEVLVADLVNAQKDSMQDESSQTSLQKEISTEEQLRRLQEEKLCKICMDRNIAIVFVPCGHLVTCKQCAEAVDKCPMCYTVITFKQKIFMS
Sequence of Dihydroorotate dehydrogenase (quinone), mitochondrial (Plasmodium falciparum (isolate 3D7)) (Q08210 whole entry, looked up): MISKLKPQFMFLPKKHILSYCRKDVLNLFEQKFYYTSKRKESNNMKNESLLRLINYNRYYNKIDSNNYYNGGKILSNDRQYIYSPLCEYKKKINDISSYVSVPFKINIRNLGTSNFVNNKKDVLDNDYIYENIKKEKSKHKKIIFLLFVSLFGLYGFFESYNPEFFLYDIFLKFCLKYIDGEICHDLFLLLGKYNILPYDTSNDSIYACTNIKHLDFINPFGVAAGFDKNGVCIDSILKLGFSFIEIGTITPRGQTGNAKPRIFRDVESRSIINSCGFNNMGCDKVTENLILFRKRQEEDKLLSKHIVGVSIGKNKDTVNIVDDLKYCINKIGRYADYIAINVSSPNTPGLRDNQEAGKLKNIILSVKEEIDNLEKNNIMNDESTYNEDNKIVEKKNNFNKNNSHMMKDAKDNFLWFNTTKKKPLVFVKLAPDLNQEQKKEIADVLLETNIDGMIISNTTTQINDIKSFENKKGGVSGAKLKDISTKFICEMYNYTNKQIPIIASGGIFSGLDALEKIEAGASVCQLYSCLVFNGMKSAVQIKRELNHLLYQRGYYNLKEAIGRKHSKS

| Structure (SMILES) | z-score [1] | z-score [2] | z-score [3] | composite z-score [4] | z-score [5] | z-score [6] | z-score [7] | z-score [8] | z-score [9] | composite z-score [10] | composite z-score [11] | composite z-score (XIP peptide (Xip251-270)) | z-score [12] | z-score [13] |
| --- | --- | --- | --- | --- | --- | --- | --- | --- | --- | --- | --- | --- | --- | --- |
| COC(=O)[C@H](C)NC(=O)CCC1CC(OC(=O)NCc2cccc3ccccc23)CC2(CCCC(COC(=O)NCCc3ccccc3OC)O2)O1 (some centres undefined) | -0.0725 | 0.526 (inactive) | -0.232 (inactive) | 0.325 (inactive) | 0.639 (inactive) | 1.61 (inactive) | 0.642 (inactive) | -0.0569 (inactive) | -0.472 | 0.0932 | -0.0645 (inactive) | 0.384 | -1.47 | -4.27 (inactive) |
| COC(=O)[C@@H]1CC[C@H](C)[C@@H](c2ccc(C)cc2)N1C(=O)c1ccc(C=NOC[C@H]2O[C@H](c3ccccc3)C=C[C@@H]2Oc2ccc(OC)cc2)cc1 | 0.158 | 0.856 (inactive) | -0.0983 (inactive) | 0.13 (inactive) | 0.0282 (inactive) | 0.386 (inactive) | -0.469 (inactive) | -0.499 (inactive) | 0.539 | -0.0773 | 0.176 (inactive) | 0.313 | -1.14 | -0.0628 (inactive) |
| COC(=O)[C@@H]1CC[C@H](C)[C@@H](c2ccc(Br)cc2)N1C[C@H](O)CN=[N+]=[N-] | -0.413 | -6.28 (inactive) | -0.666 (inactive) | 0.294 (inactive) | 1.09 (inactive) | 0.347 (inactive) | -0.78 (inactive) | -1.18 (inactive) | 0.385 | -0.122 | 1.12 (inactive) | -0.135 | -0.637 | -2.93 (inactive) |
| CC(=O)OC[C@H]1O[C@H](CCON=C(C)CCN2CCCc3nc(C)c(C)cc32)C=C[C@@H]1OC(C)=O | 0.0171 | 1.34 (inactive) | -0.102 (inactive) | 0.245 (inactive) | 0.511 (inactive) | 1.3 (inactive) | 0.565 (inactive) | 0.16 (inactive) | -0.0643 | -0.0878 | 0.36 (inactive) | 0.651 | -1.47 | -6.43 (inactive) |
| CC(C)[C@@H](OCc1ccccc1)[C@H](C)C=NO[C@@H](C)c1cn([C@H](CO)Cc2ccccc2)nn1 | -1.07 | -2.35 (inactive) | -0.883 (inactive) | -0.984 (inactive) | 0.241 (inactive) | -0.0022 (inactive) | 0.805 (inactive) | 0.633 (inactive) | -1.63 | 0.0374 | 0.334 (inactive) | -0.0098 | 0.949 | -5.22 (inactive) |
| O=C1C=C[C@@H](O)[C@@H]2[C@@H]3C(=O)N(Cc4ccccc4)C(=O)[C@@H]3CC[C@@H]12 | -0.178 | -0.459 (inactive) | 0.183 (inactive) | -0.136 (inactive) | 0.647 (inactive) | -0.83 (inactive) | 0.479 (inactive) | 0.116 (inactive) | -0.242 | -0.0566 | 0.771 (inactive) | -0.0049 | -0.0141 | 0.291 (inactive) |
| C[C@H]1CC[C@H]2C(=O)N[C@H](Cc3ccccc3)C(=O)N2[C@@H]1c1ccccc1 | -0.69 | -0.512 (inactive) | -0.322 (inactive) | 0.868 (inactive) | -0.327 (inactive) | 0.0033 (inactive) | 0.718 (inactive) | 0.295 (inactive) | -0.142 | -0.24 | 0.469 (inactive) | 0.647 | 0.388 | -0.879 (inactive) |
| COCCNC(=O)OCC1CCCC2(CC(OC(=O)NCc3cccc4ccccc34)CC(CCC(=O)N[C@@H](C)C(=O)OC)O2)O1 (some centres undefined) | 1.77 | -0.0524 (inactive) | 0.343 (inactive) | 0.124 (inactive) | -0.303 (inactive) | 1.36 (inactive) | 0.17 (inactive) | 0.812 (inactive) | 0.79 | -0.0999 | 0.505 (inactive) | 0.588 | -1.85 | -3.88 (inactive) |
| CCOC(=O)[C@H](Cc1ccccc1)NC(=O)CCC1CC(OC(=O)NCc2ccc3c(c2)OCO3)CC2(CCCC(COC(=O)NCCOc3ccccc3)O2)O1 (some centres undefined) | 0.425 | -1.24 (inactive) | 0.975 (inactive) | -1.76 (inactive) | -0.102 (inactive) | 0.0995 (inactive) | 0.662 (inactive) | 0.181 (inactive) | 0.579 | -0.0832 | -0.125 (inactive) | 0.565 | -1.57 | -0.985 (inactive) |
| CC(C)=CCCC(C)=CCON=C1C[C@@H](O)[C@@H](O)[C@@H]2[C@@H]3C(=O)N(Cc4ccc5c(c4)OCO5)C(=O)[C@@H]3CC[C@@H]12 | 0.542 | -0.872 (inactive) | 0.411 (inactive) | -0.396 (inactive) | -0.437 (inactive) | 0.268 (inactive) | 0.499 (inactive) | -0.588 (inactive) | 0.354 | -0.17 | 1.07 (inactive) | 0.245 | -0.526 | -0.814 (inactive) |
| C=CC[C@@H]1C=C[C@H](ON=C(C)CCN2CCCCc3nc(C)c(C)cc32)[C@@H](CO)O1 | 0.162 | 0.399 (inactive) | -0.201 (inactive) | -0.923 (inactive) | 0.323 (inactive) | 0.334 (inactive) | -0.275 (inactive) | -0.681 (inactive) | -0.103 | 0.183 | -0.167 (inactive) | 0.143 | -0.784 | -4.55 (inactive) |
